Assay results taken from PubChem BioAssay (NCATS).
Records with an inconclusive call do not appear. Calls of active or inactive are those of the source. Calls follow the shape of the dose curve; as a rule, active = well fitted curve in the direction sought with a large enough effect; inconclusive = small, poorly fitted or top-dose-only effect, or another doubt; inactive = no such curve, though single readings can be large; an effect the other way counts as inactive or inconclusive.

Assays:
[1] = UWB1.289-WTBRCA1 Cancer Cell Toxicity qHTS against the NCATS CANVASS Library (AID 1347354); conditions: UWB1.289-WTBRCA1 viability, CellTiter-Glo luminescence, 72 h; at 38.3 µM (top of the series)
Procedure, shortened: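 Using an ATP-based luminescent reagent after three days of treatment, toxicity is scored across an eleven-concentration range in wells holding 1000 cells each.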

[2] = HEK-293 Cancer Cell Toxicity qHTS against the NCATS CANVASS Library (AID 1347355); also: nearly all actives have a fitted effect of over 65% in size
Source text: Natural products and their derivatives continue to be wellsprings of nascent therapeutic potential. However, many laboratories have limited resources for biological evaluation, leaving their previously isolated or synthesized compounds largely or completely untested. To address this issue, the Canvass library of natural products was assembled (https://tripod.nih.gov/canvass), in collaboration with academic and industry researchers, for quantitative high-throughput screening (qHTS) across a diverse set of cell-based and biochemical assays. The pure (>85% purity by liquid chromatography/mass spectrometry [LC/MS]) Canvass library of 346 natural products were submitted by 45 academic laboratories and companies around the world. […] The library was formatted into 1536-well plates and evaluated in 50 qHTS (in an 11-pnt concentration series) bioassays with broad scope of disease-relevant mechanisms. The resulting data set from 50 different assays was then systematically analyzed to identify overall trends and specific natural products with interesting biological activities. […]
Cancer Cell Toxicity COV-362, OV-KATE, OV-SAHO, UWB1.289, UWB1.289-WTBRCA1, HEK-293, HPAF-II, Panc-1005, SW1088, and U-118MG-screen protocol. […] Luminescence signal was acquired via the ViewLux plate reader (PerkinElmer) using a clear filter, 2 second exposure and 2x binning settings.

[3] = HPAF-II 24hr Apoptosis Induction qHTS against the NCATS CANVASS Library (AID 1347356)
Procedure, shortened: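 Using an 11-point qHTS format, HPAF-II cells in DMEM/10% FBS received compounds for 24 h; doxorubicin titration as control. Caspase-3/7 activity quantified by DEVD-luciferase luminescence.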

[4] = HEK293 18hr Apoptosis Induction qHTS against the NCATS CANVASS Library (AID 1347357)
Procedure, shortened: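 HEK293 cells (500/well, DMEM + 10% FBS) treated with an 11-point series for 18 h at 37 degrees C. Caspase-3/7 activity read by Caspase-Glo luminescence after 15 min at room temperature.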

[5] = HPAF-II 12hr Apoptosis Induction qHTS against the NCATS CANVASS Library (AID 1347358)
Procedure, shortened: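 Twelve-hour compound exposure of HPAF-II cells in DMEM with 10% FBS, then luminescent Caspase-Glo 3/7 detection after 15 min at room temperature; doxorubicin control.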

[6] = HEK293 24hr Apoptosis Induction qHTS against the NCATS CANVASS Library (AID 1347359)
Procedure, shortened: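 HEK293 cells (500/well, DMEM + 10% FBS) were exposed to compounds in an 11-point series for 24 hours at 37 degrees C, then caspase-3/7 activity was read by Caspase-Glo DEVD luciferase luminescence after 15 min.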

[7] = HPAF-II 18hr Apoptosis Induction qHTS against the NCATS CANVASS Library (AID 1347360)
Procedure, shortened: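 HPAF-II cells at 500/well were exposed for 18 h at 37 C to an 11-point compound series. Caspase-3/7 activity was read by Caspase-Glo luminescence after 15 min at RT.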

[8] = HEK293 12hr Apoptosis Induction qHTS against the NCATS CANVASS Library (AID 1347361)
Procedure, shortened: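 HEK293 cells (500/well) were exposed to an 11-point qHTS concentration series for 12 hours at 37 degrees C. Caspase-3/7 activity was then read by DEVD-substrate luciferase luminescence after 15 min at room temperature.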

[9] = test system: NAD(P)H diaphorase (Clostridium kluyveri); experiment: Diaphorse counterscreen qHTS: Assay Interference Panel against the NCATS CANVASS Library (AID 1347362)
Procedure, shortened: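 Clostridium kluyveri diaphorase in PBS with 0.01% Tween-20 was preincubated 15 min at room temperature in the dark with compounds (11-point series). Resorufin fluorescence (ex 525/20, em 598/25) was read 5 min after adding resazurin/NADH.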

[10] = target: Luciferin 4-monooxygenase (Photinus pyralis) (UniProt P08659); experiment: Firefly luciferase counterscreen qHTS: Assay Interference Panel against the NCATS CANVASS Library (AID 1347363)
Procedure, shortened: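 Purified P. pyralis luciferase was added to compounds (11-point series) preincubated 15 min at room temperature with substrate containing 0.013 mM D-luciferin and 0.013 mM ATP; luminescence was read after 5 min.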

Measured: outcome

Chain of Luciferin 4-monooxygenase (Photinus pyralis) (P08659 whole entry, looked up): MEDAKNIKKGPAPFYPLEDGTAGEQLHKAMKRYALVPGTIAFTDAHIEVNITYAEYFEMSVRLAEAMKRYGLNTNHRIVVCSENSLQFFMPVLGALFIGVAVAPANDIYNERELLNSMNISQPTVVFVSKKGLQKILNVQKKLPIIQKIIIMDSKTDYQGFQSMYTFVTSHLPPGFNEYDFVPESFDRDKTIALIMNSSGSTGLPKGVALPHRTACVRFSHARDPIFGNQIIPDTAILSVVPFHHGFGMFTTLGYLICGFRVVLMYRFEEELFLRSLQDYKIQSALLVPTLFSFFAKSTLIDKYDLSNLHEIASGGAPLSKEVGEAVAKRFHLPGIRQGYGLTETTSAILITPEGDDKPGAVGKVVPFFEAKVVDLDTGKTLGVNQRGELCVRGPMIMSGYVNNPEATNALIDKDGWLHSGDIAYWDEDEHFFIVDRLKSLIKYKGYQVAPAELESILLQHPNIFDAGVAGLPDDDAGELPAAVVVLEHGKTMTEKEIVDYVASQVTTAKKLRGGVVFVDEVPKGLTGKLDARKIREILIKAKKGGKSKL

CN(C)CCc1c[nH]c2ccccc12
inactive: all assays above
